# Only some compounds are listed: those with a hit (about 2.7% of all), similar ones and a draw of the others.
# FAS-TE inh – FAS thioesterase (human) inhibition. 360,000 compounds, 0.67% hits. AID 602261. recombinant FAS-TE, OMFH fluorogenic substrate, fluorescence endpoint. inhibition, % at 15 µM. P49327;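 active = compounds whose normalised, plate-corrected inhibition of enzyme fluorescence in the single-dose primary screen is 50% or more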;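 also: 0% = DMSO with enzyme and 100% = substrate without enzyme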
# Neddylation inh – inhibitors of human cullin neddylation; P61081+Q13564; TR-FRET cullin neddylation, biochemical; calls only at 25 µM; 360,000 compounds, 0.58% hits; in the data active = inhibition above about 36%
# PfG6PD inh – PfG6PD (Plasmodium falciparum) enzyme inhibition | PfGluPho enzyme, NADPH resazurin-diaphorase fluorescence | inhibition, % at 20 µM | 350,000 compounds, 0.78% hits | AID 504690;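 active = inhibition reaching at least a set limit at 20 µM in the primary screen, cut at about 59% in these data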;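 also: 0% = DMSO wells with substrate and 100% = DMSO wells lacking glucose-6-phosphate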
# proKLK7 act – activators of human kallikrein-7 zymogen; P49862; activation, % at 7 µM; 370,000 compounds, 0.9% hits; purified proKLK7, EDANS-DABCYL substrate fluorescence; 100% is mature enzyme control, 0% vehicle; AID 652039;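 active = activation above the mean of all tested compounds plus 3 SD, computed per campaign excluding outliers beyond control limits, cut at about 13% in these data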
# PfG6PD confirm – confirmation of Plasmodium falciparum G6PD inhibitors | shares compounds with PfG6PD inh | recombinant PfGluPho, NADPH-diaphorase-resazurin fluorescence | inhibition, % at 20 µM | 2,400 compounds, 34% hits;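 active = inhibition of at least 50% at 20 µM in any single replicate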;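 also: 0% = DMSO with substrate and 100% = DMSO lacking glucose-6-phosphate substrate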
# Diaph ctr 10uM – inhibits diaphorase or oxidizes, flagging false PfG6PD hits. shares compounds with PfG6PD inh. diaphorase-coupled resazurin reduction, fluorescence, NADPH 10 uM. inhibition, % at 20 µM. 820 compounds, 39% hits. AID 504862;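 active = average inhibition reaching 50% or more with the compound at 20 µM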;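 also: resorufin red fluorescence formed as diaphorase reduces resazurin using NADPH; 0% = DMSO with enzyme and 100% = DMSO without enzyme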
# Diaphorase 30uM – diaphorase inhibition or oxidation at 30 uM NADPH; Diaphorase/resazurin coupled assay, resorufin fluorescence; shares compounds with PfG6PD inh; inhibition, % at 20 µM; AID 504863; 820 compounds, 29% hits;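 active = inhibition averaging 50% or more, tested at 20 µM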;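 also: 0% = DMSO with enzyme and 100% = DMSO wells lacking diaphorase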
# * = called active by the depositor; i = inactive; nt = not tested or not shown; + = active, no number.
SMILES,FAS-TE inh,Neddylation inh,PfG6PD inh,proKLK7 act,PfG6PD confirm,others
O=c1[nH]c(NCCO)c(N=Cc2ccccc2)c(=O)[nH]1,5,nt,68*,2,104*,Diaph ctr 10uM=79*;Diaphorase 30uM=43
COc1cccc(/C=C2\CC3(OC(=O)c4ccc(Cl)cc4)CCCN2C3)c1 (stereo not given),nt,nt,nt,0,nt,
O=C(CNC(=O)c1cccs1)c1ccc([N+](=O)[O-])cc1,8,i,0,0,nt,
COc1cc(-c2cc(OC)c(O)c(OC)c2)cc(OC)c1O,-6,i,100*,0,72*,Diaph ctr 10uM=7;Diaphorase 30uM=1
COC(=O)[C@]12C[C@H](CC(=O)N3CCOCC3)C(=O)N(Cc3cccc4ccccc34)C1=C[C@H](C(C)C)O[C@@H]2C1CC1,nt,nt,nt,1,nt,
CCOC(=O)c1cc(-c2ccncc2)nc2c1c(C)nn2C,0,nt,3,3,nt,
O=C(Nc1ccc(N2CCOCC2)c(Cl)c1)c1ccc(Cl)cc1,14,i,100*,-1,61*,Diaph ctr 10uM=51*;Diaphorase 30uM=45
CC(=O)OCC(=O)C1(O)CCC2C3CC(C)C4=CC(=O)C=CC4(C)C3=CCC21C (stereo not given),-4,i,61*,1,40,
O=C(NC1CCCCN(Cc2cccc(C(F)(F)F)c2)C1=O)c1cccc(F)c1 (stereo not given),nt,nt,nt,1,nt,
O=[N+]([O-])c1ccc2nc(-c3ccc(Cl)cc3)[nH]c2c1,17,i,107*,0,46,
O=[N+]([O-])c1cccc(-c2nc3ccc([N+](=O)[O-])cc3[nH]2)c1,28,i,108*,0,72*,Diaph ctr 10uM=60*;Diaphorase 30uM=59*
COc1ccc(NC(=O)c2oc3ccccc3c2CSC)cn1,10,i,73*,1,29,
COc1ccc(/C=C2\CCCC3C2=NN(C(=O)CSc2n[nH]c(N)n2)C3c2ccc(OC)cc2)cc1 (stereo not given),-41,+,12,0,nt,
COc1cccc(N2CCN(CC(=O)NCc3cccc(OC)c3OC)CC2)c1,nt,nt,nt,0,nt,
O=c1c2ccccc2oc2ccc(NCCCN3CCOCC3)cc12,-22,i,7,0,nt,
COc1ccc(-c2csc(NC(=S)NC(=O)c3ccco3)n2)cc1,-7,i,9,0,nt,
Clc1ccc(N/N=C/c2cccnc2)cc1,9,i,28,0,nt,
COc1ccc(NC(=S)NC(NC(=O)CCl)C(Cl)(Cl)Cl)c([N+](=O)[O-])c1 (stereo not given),-22,i,65*,nt,48,
CC1(OC(=O)C2CCCC2)C(=O)C=C2C=C(c3ccsc3)N(C(CO)CO)C=C2C1=O (stereo not given),-14,i,66*,1,7,
NS(=O)(=O)c1ccc(N/N=C/c2ccc(O)c(O)c2O)c([N+](=O)[O-])c1,5,i,87*,0,70*,Diaph ctr 10uM=5;Diaphorase 30uM=-3
CCOc1ccc(C(=O)CCC(=O)N2CCN(c3ccc(O)cc3)CC2)cc1,-4,i,67*,1,3,
NC(=O)CN1C(=O)/C(=c2\sc3nc(=O)c(Cc4ccccc4)nn3c2=O)c2ccccc21,-4,i,63*,1,-8,
COc1cc(C(c2c(O)nc(SC)[nH]c2=O)c2c(O)nc(SC)[nH]c2=O)cc(OC)c1OC,-2,i,8,-1,nt,
COC(=O)C1CN(Cc2cn(CCOC(C)=O)nn2)CCS(=O)(=O)N1Cc1ccc(Cl)cc1 (stereo not given),nt,nt,nt,1,nt,
COc1ccc(N=Cc2sc(O)c3ccccc23)cc1,-38,i,69*,1,-9,
SMILES,FAS-TE inh,Neddylation inh,PfG6PD inh,proKLK7 act,PfG6PD confirm,others
C#CCNC(=O)C[C@H]1C[C@@]2(C(=O)OC)C(=C[C@H](COCc3ccccc3)O[C@@H]2C)N(Cc2cccc3ccccc23)C1=O,nt,nt,nt,1,nt,
CCN(CC)c1ccc(N)cc1,-3,i,51,nt,nt,
CN(CC(=O)Nc1ccccc1Br)C(=O)c1ccc(-c2ccc(Cl)cc2)o1,22,i,14,0,nt,
Cc1cc(C)c2nc3sc(C(=O)N4CCOCC4)c(N)c3cc2c1,0,i,65*,2,24,
c1csc(-c2nn3c(C4COc5ccccc5O4)nnc3s2)c1 (stereo not given),10,i,59*,nt,9,
Nc1nc(=S)c2[nH]c(=S)[nH]c2[nH]1,-7,i,67*,-1,21,
COc1cccc(-c2cc(C(=O)Nc3ccccc3SC)no2)c1,18,nt,1,-1,nt,
CC(C)CNC(=S)N(CCN(C)C)Cc1cc2cc3c(cc2[nH]c1=O)OCO3,-3,i,8,3,nt,
O=C(CN1C(=O)C2C3C=CC(C3)C2C1=O)OCC(=O)c1ccc([N+](=O)[O-])cc1 (stereo not given),-1,i,59*,0,60*,Diaph ctr 10uM=-1;Diaphorase 30uM=-4
CCN1CCN(c2nc3sc4c(c3c(=O)n2-c2ccc(OC)cc2)CCCCC4)CC1,18,i,-6,0,nt,
O=C1C(=O)c2c(ccc3ccccc23)-c2ccccc21,0,i,62*,0,17,
O=C(O)c1ccc(N/N=C/c2ccc(-c3cccc(Cl)c3)o2)cc1,26,nt,-11,0,nt,
O=C(Cc1ccccc1)NCC(=O)OCC(=O)c1ccc([N+](=O)[O-])cc1,-3,i,68*,0,67*,Diaph ctr 10uM=-2;Diaphorase 30uM=-6
CCN(CC)C(=O)CC[C@@H]1CC[C@]2(CCCN(Cc3ccncc3)C2)O1,nt,nt,nt,0,nt,
CC(=O)Nc1cccc(C(=O)NC(C)c2ccc(-n3ccnc3)cc2)c1 (stereo not given),-6,i,-3,0,nt,
Cc1ccc(S(=O)(=O)Nc2c(O)ccc3ccccc23)cc1,5,i,81*,nt,47,
Oc1ccccc1C=NNC(=S)Nc1ccc(F)cc1,9,+,-21,-39,nt,
CCn1ncc2c(OCc3ccc(C#N)cc3)cc(C)nc21,18,i,68*,0,22,
C#CCN(C[C@@H]1[C@@H](OC(=O)NCc2ccc(OC)c(OC)c2)[C@@H](OC(=O)NCc2ccc(OC)c(OC)c2)CN(C(=O)OC(C)C)N1C(=O)OC(C)C)S(=O)(=O)c1ccc(C)cc1,20,i,25,0,nt,
CC(C)CNC(=O)OCc1cn(Cc2cc(F)ccc2F)nn1,nt,nt,nt,0,nt,
O=C(O)c1ccc(N/N=C/c2cc3cc4c(cc3nc2Cl)OCCO4)cc1,-4,+,8,-6,nt,
Cc1cc(=O)[nH]c(N/N=C/c2c(C)nn(-c3ccccc3)c2Cl)n1,0,i,86*,0,78*,Diaph ctr 10uM=-14;Diaphorase 30uM=-11
COc1cc(Br)c(C(=O)c2nccc3cc(OC)c(OC)cc23)cc1OC,23,i,88*,0,-21,
CCc1c(C(C)O)oc2ccc3c(C)cc(=O)oc3c12 (stereo not given),nt,nt,nt,2,nt,
Cc1cc(C)c2c(=O)n3c(nc2c1)C(Cc1ccccc1)NC(=O)c1cccnc1-3 (stereo not given),11,i,59*,0,4,
